Among all 48,000 compounds or so, about 13,000 (27%) showed an effect of 50% or more. This is one part of the list.

The assay deals with Wolbachia pipientis. The experiment in a line: Anti-Wolbachia Cell-Based Screen. The assay is classed as functional. To be noted: 5 µM. Also noted: scale not given: in the data most compounds retested in dose-response had high values.
In the case of `CCc1nccn1C1CCCN(C(=O)c2cc(C3CC3)on2)C1` (stereo unspecified), the “Percent Effect” value was 0.1203%. On to `CC(C)(C)CCS(=O)(=O)NCCc1csc(N2CCCC2)n1`, for which the “Percent Effect” value is -17.7%.

On to `NC(=O)C(NCCc1ccc(Cl)s1)c1ccccc1` (stereo unspecified), for which the “Percent Effect” value was 0.1259%. With `O=S(=O)(CCCNC1CCc2ncnn2C1)c1ccccc1` (stereo unspecified) the figure was 113.7%. With `CN(C)c1ccc2c(c1)CN(C(=O)c1c[nH]cn1)C2c1cnco1` (stereo unspecified) the figure was 3.646%; with `CCCN(CCC)C(=O)CN1CCCC1C(=O)N(C)C` (stereo unspecified), 15.58%. In the case of `Cc1nc(CN2CCCC(Nc3ncnc4c3CCC4)C2)no1` (stereo unspecified), the “Percent Effect” value is recorded as -2.2%. Regarding `CCn1ccc2ccnc(CC3CN(C(=O)c4cnco4)C3)c21`, the “Percent Effect” value is 144.4%.

Regarding `c1ncn(CC2CN(CC3CCCC3)CCO2)n1` (stereo unspecified), the “Percent Effect” value was -0.8263%. For `CC(=O)Nc1nc(CN(C)CC2CCCN2c2cccnn2)cs1` (stereo unspecified), the “Percent Effect” value is listed as 10.35%.

Take `Cn1cnc(-c2nc(C(=O)NCCN3CCOCC3)c3ccccn23)c1`: the “Percent Effect” value is listed as -34.35%. With `CCc1c(C(=O)N2CCCC(N(C)C)C2)cnn1C(C)(C)C` (stereo unspecified) the figure was 105.9%; with `Cc1ncsc1-c1nnc(C2CCN(Cc3ccccc3)CC2)o1`, 104.4%. Next, `CN(C)C(=O)[C@H]1CCS(=O)(=O)[C@@H]2CN(c3ncc(F)cn3)C[C@H]12`: 102%; `CC(NC(=O)CCCc1nc(C(C)(C)C)no1)c1nnc2n1CCC2` (stereo unspecified): 7.07%; `CC(NC(=O)CCn1c(=O)oc2ccccc21)c1ccccn1` (stereo unspecified): 132.8%. With `Cc1cc(NC(=O)CCN(CC2CCOC2)C2CC2)no1` (stereo unspecified) the figure was 14.41%; with `CCCN(Cc1nccn1C)C(=O)C(CC)Nc1cccc(OC)c1` (stereo unspecified), -30.45%; with `Cc1ccc(C)c2c(O)cc(CN3CCNC(=O)C3C)nc12` (stereo unspecified), -11.58%.

In the case of `Cc1ccc(NC(=O)N2CCC(NC(=O)c3ccc(C)o3)CC2)cc1`, the “Percent Effect” value amounted to -6.266%. With `CN(C)CCN1CCC2(CCCN(Cc3cccn3C)C2)C1=O.O=C(O)C(F)(F)F.O=C(O)C(F)(F)F` (stereo unspecified) the figure was -29.62%; with `COc1ccccc1OCc1cc(C(=O)N2CCC(C(C)O)CC2)n[nH]1` (stereo unspecified), 7.435%; with `Cc1nccn1-c1ccc(CNC(=O)c2ccc([S+](C)[O-])cc2)cn1` (stereo unspecified), 4.955%. With `O=C(CCc1ccsc1)NCC1CCN(c2ccccc2)C1` (stereo unspecified) the figure was -7.68%; with `CC(C)NC(=O)C[C@H]1[C@H]2CN(C(=O)Cc3ccccn3)C[C@@H]12.O=C(O)C(F)(F)F`, 0.3737%; with `COCCN(C)C[C@@H]1CN(C(=O)c2c(C)cccc2OC)C[C@@H]1CO`, 2.605%.

Regarding `CS(=O)(=O)N1CCOCC2(CN(Cc3nccs3)CCO2)C1.O=C(O)C(F)(F)F` (stereo unspecified), the “Percent Effect” value is 6.136%. Next, `Cn1cccc1C(O)CNC(=O)COc1ccccc1F` (stereo unspecified): -2.595%; `Cc1nnc(NCc2cccc(OCC3CCCO3)c2)c(C#N)c1C` (stereo unspecified): 98.93%; `Cn1ccnc1CN1C[C@@H](CN2CCCCC2)[C@@H](CO)C1`: -0.1943%.

Take `Cc1ccsc1C(=O)NCc1cccnc1N(C)CCc1ccccn1`: the “Percent Effect” value is recorded as -9.716%. Next, `NC(=O)C1CCCN(c2ncnc3c2Cc2ccccc2OC3)C1` (stereo unspecified): 10.44%. Take `CC(NCc1ccccn1)c1ccc(N2CCN(C)CC2)c(F)c1` (stereo unspecified): the “Percent Effect” value is listed as -5.411%. With `COc1ccc(CC(=O)N2CCC(Nc3ccc(C)nn3)CC2)cc1` the figure was 95.7%; with `Cc1cccc2c1nc1n2[C@@H](CNC(=O)Cc2ccccc2)COC1`, -6.284%; with `O=C(NCc1ccccn1)[C@]12COC[C@H]1CN(Cc1cccnc1)C2.O=C(O)C(F)(F)F.O=C(O)C(F)(F)F.O=C(O)C(F)(F)F`, 99.25%. With `CN1CCN(C2COC3(CCN(c4ccc(C#N)cc4)CC3)C2)CC1.O=C(O)C(F)(F)F` (stereo unspecified) the figure was 99.27%; with `CCOc1cc(C(=O)N2CCCC(c3cc(C(N)=O)[nH]n3)C2)ccn1` (stereo unspecified), -0.59%; with `CN1CCN([C@@H]2CN(C(=O)CCOc3ccccc3)C[C@H]2O)CC1`, 98.51%. With `c1ccc(CN2C[C@H]3CC[C@@H]2CN(Cc2nnc(C4CC4)o2)C3)cc1` the figure was 2.015%.

In the case of `CCOC(=O)CNC(=O)N1CCN(c2ncccn2)CC1`, the “Percent Effect” value is -13.49%. Next, `O=C1NCCCCC1NC(=O)C1(c2ccc3c(c2)OCCO3)CCCC1` (stereo unspecified): -1.756%. Next, `CC(NC(=O)NCCCN1CCCCCC1)c1nncn1C` (stereo unspecified): -1.343%; `CN(C)C(=O)N1CCN(c2ccc(Cl)nn2)C(=O)C1`: 97.53%. With `O=C(NC[C@@H]1CCCO1)c1cccnc1N1CCCC1c1ccccn1` (stereo partly specified) the figure was 123.2%; with `CCn1nc2c(cc1=O)CN(Cc1ccc(-n3cccn3)cc1)CC2`, 7.019%. For `COC(=O)c1cc(CN2CCC(c3noc(C)n3)CC2)c(C)s1`, the “Percent Effect” value came to 83.77%.

On to `CCC[C@H]1CN(C2CCOCC2)C[C@@H]1NC(=O)CCn1ccnc1C`, for which the “Percent Effect” value was 0.5076%. With `CC(C)c1cnc(N2C[C@H](CO)C[C@H](CN3CCOCC3)C2)nc1` the figure was -10.14%; with `CS(=O)(=O)NC[C@H]1Cn2c(-c3ccc4c(c3)OCCO4)cnc2CO1`, -15.67%; with `CCc1cnc(NCCS(=O)(=O)CC(C)C)nc1`, -2.356%. Next, `Cc1ccc(NC(=O)Cc2cnc3n(C)c(=O)[nH]c(=O)n23)cc1`: 128%; `O=C(NCc1ccccc1CN1CCC(O)CC1)Nc1ccccn1`: -0.8138%; `O=c1cc(CN2CCCC2)nc2n1CCCN(Cc1ccsc1)C2`: 8.942%. Next, `Cc1noc(C)c1CN1CC2(CCN(C(=O)c3cscn3)CC2)CC1=O`: 4.447%; `CC(C)CCOCCNC(=O)Nc1ccc(F)c(C(N)=O)c1`: 86.61%; `CC(=O)N(CCc1ccccc1)CC(=O)NC1(C#N)CC1`: -30.59%.

With `COC1CCN(C(=O)c2cc(-c3ccc(Cl)cc3)on2)CC1`, the “Percent Effect” value amounted to 1.194%.

For the molecule `O=C1NCC[C@]12CN(Cc1ccsc1)C[C@H]2c1ccccc1`, the “Percent Effect” value is reported as 6.958%. Turning to `CNC(=O)CCc1cc(C2CCNCC2)nc(C)n1.Cl.Cl`, the “Percent Effect” value was 115.3%. Next, `COc1cccc(Cn2ncc(N(C)CCc3ccccc3)cc2=O)c1`: -17.12%; `COc1c(C)cnc(CN(C)C(=O)Nc2ccc3c(c2)CCO3)c1C`: 3.992%. For `Cn1cc(CN2CCc3ncn(C)c3C2COCc2ccccc2)cn1` (stereo unspecified), the “Percent Effect” value is listed as 0.114%. With `COc1ccc(NC(C)=O)c(N2CCN(C(C)=O)CC2)n1` the figure was 4.921%; with `O=C(NCCN1CCCCCC1)c1cccc(Cl)c1Cl`, -3.616%; with `Cc1nccn1C1CCCN(C(=O)c2cccc3c2OCO3)C1` (stereo unspecified), 116.3%. With `Cc1cccc(-c2noc(CN3CCCC3Cn3cccn3)n2)c1` (stereo unspecified) the figure was 3.964%; with `O=C1CCC2(CCCN(C(=O)C3CCCC3)C2)CN1CCc1c[nH]cn1` (stereo unspecified), -4.42%; with `CCC(NCc1ccccc1)c1ccccc1OCC(=O)NC` (stereo unspecified), -0.2413%. With `Cc1noc(C)c1C(=O)N1Cc2ncn(C)c2C(COCC(C)C)C1.O=C(O)C(F)(F)F` (stereo unspecified) the figure was 115.1%; with `COc1coc(CN2CCCC3(CCC(=O)N(CC4CC4)C3)C2)cc1=O` (stereo unspecified), -7.938%.

On to `Cc1nnc(SCCCNC(=O)Nc2ccc3c(c2)OCO3)s1`, for which the “Percent Effect” value is recorded as 7.014%.

As for `CCn1ccnc1CN1CCN(CC(O)Cn2cccn2)CC1` (stereo unspecified), the “Percent Effect” value is recorded as -2.692%. As to `CC(C)c1cc(C(=O)N[C@H]2CN(C3CCOCC3)C[C@@H]2C2CC2)no1`, the “Percent Effect” value turned out to be -8.943%. In the case of `Cc1ccc(OCc2nc(CNCC3CN(C)CCO3)cs2)cc1` (stereo unspecified), the “Percent Effect” value came to 109.6%. Next, `CCNC(=O)N1CCCC(c2noc(CC)n2)C1` (stereo unspecified): -3.898%; `CCOC(C)c1nc(Cn2cc(-n3cccc3)cn2)cs1` (stereo unspecified): -7.68%; `O=C(NCCO)Nc1c(F)cccc1Oc1ccccc1`: 2.837%. Next, `O=C1NC(=O)c2c3c(nc(O)c21)CCCC3`: 98.35%; `O=S(=O)(C1CC1)N1CCc2c(CN3CCOCC3)cncc2C1`: 82.99%. With `CC(=O)N1CCCC1c1nnn2cc(Nc3ccccc3)ccc12.O=C(O)C(F)(F)F` (stereo unspecified) the figure was -10.64%; with `Cc1ccc(C(=O)Nc2cnn(CC(=O)NC3CCCC3)c2)c(=O)[nH]1`, -2.747%; with `O=C(NCCO)Nc1c(F)cc(F)cc1-c1ccccc1`, 122.6%. For the molecule `CC(C)C(C)NC(=O)Nc1ccc(F)c(C(N)=O)c1` (stereo unspecified), the “Percent Effect” value was determined as 114.2%. With `COCc1nn(C(C)C)c2c1CCN(Cc1ccc(C)s1)C2.O=C(O)C(F)(F)F` the figure was 2.652%; with `Cc1cc(C(=O)N2CCCC(n3cncn3)C2)on1` (stereo unspecified), 105.4%; with `CSc1nsc(NC(=O)N2CCc3ccccc3C2)n1`, 111%. With `Cc1cccc(N2CCC(NC(=O)CCCc3cccs3)CC2)n1` the figure was -12.55%; with `Cl.Cl.O=C(CN1CCN(CC(O)C2CC2)CC1)NCc1ccccc1Cl` (stereo unspecified), 116.4%; with `CC1CN(CC(=O)Nc2nncs2)CCN1c1nccs1` (stereo unspecified), -0.151%.

On to `COc1cccc(-c2cc(-c3nc(CN4CCN(C)CC4)no3)[nH]n2)c1`, for which the “Percent Effect” value stood at 0.4618%. Take `O=C(NCC1CCC2(CC1)OCCO2)c1cccc(-n2cccn2)c1`: the “Percent Effect” value stood at 116.2%. In the case of `CCOc1ccc(C(=O)N2C[C@H]3CC[C@@H]2CN(C(=O)C2CCC2)C3)cc1`, the “Percent Effect” value was -22.33%. `CCC(C)C(=O)NCCCn1nc(C)cc1C` (stereo unspecified): the “Percent Effect” value is reported as 119.6%.

For `CN(Cc1ccnc2ccccc12)C1CCS(=O)(=O)C1.O=C(O)CC(O)(CC(=O)O)C(=O)O` (stereo unspecified), the “Percent Effect” value was 102.4%.

As for `O=C(CN1CCCS1(=O)=O)Nc1cccc(COC2CCCCC2)c1`, the “Percent Effect” value is given as 13.44%. With `COc1ccccc1Oc1ncccc1CNC(=O)C1(C)CCCNC1` (stereo unspecified) the figure was 21.66%. As for `CC(C)(NC(=O)NCc1cccc(Br)c1)C(=O)O`, the “Percent Effect” value is given as 23.95%. Next, `Fc1cccc(-c2n[nH]cc2-c2nc(CN3CCOCC3)no2)c1`: 25.75%; `Cc1cc(CN[C@@H](Cc2ccccc2)C(N)=O)c(C)s1`: -7.626%; `O=C(NCc1cc2n(n1)CCCNC2)C1(c2ccccc2)CCCCC1`: 0.555%.

With `COc1ccccc1C(=O)N1CCC(O)(c2cccc(C)c2C)CC1`, the “Percent Effect” value is 6.429%. Next, `CC(C)C(C)(C#N)NC(=O)CN1CCCN(Cc2ccccc2F)CC1` (stereo unspecified): 1.272%; `CN(Cc1ccsc1)C(=O)Nc1ccc(=O)n(C)c1`: -4.532%.

For `Cc1cc(C(C)NC(=O)Cn2nc(C)c3ccccc3c2=O)c(C)o1` (stereo unspecified), the “Percent Effect” value is recorded as -1.65%. `CC(NC(=O)CNCCn1cccn1)c1ccc2c(c1)OCCO2` (stereo unspecified): the “Percent Effect” value is given as -2.168%.

These data come from ChEMBL document CHEMBL3988442, “University of Dundee, Small-Polar-MMV Screening Library” (2021).
